RPL19A-GFP yeast: alters RPL19A-GFP fluorescence in TOR pathway yeast screen. percent response vs DMSO, % at 10 µM. hit rate 0.3% among 330,000. S. cerevisiae RPL19A-GFP strain, flow cytometry, 3 h; active compounds read low;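 active means percent response vs DMSO below 50%; inconclusive means fewer than 70 events counted for the yeast strain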;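 further: median channel GFP fluorescence of the barcoded RPL19A-GFP strain; ratio of sample median GFP to plate DMSO average so 100% = DMSO; lower means less RPL19A-GFP as with rapamycin TOR inhibition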
LAP4 TOR yeast: alters LAP4-GFP fluorescence in TOR pathway yeast screen; S. cerevisiae LAP4-GFP multiplex, flow cytometry GFP, 3 h; median GFP as percent of DMSO wells; GFP response vs DMSO, % at 10 µM; hit rate 0.34% among 320,000; AID 2023;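 active means GFP response vs DMSO above a set limit, about the screen mean plus 3 SD, cut at about 150% in these data; inconclusive means under 70 cell events counted for the yeast strain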
AGP1-GFP MLPCN: modulators of TOR pathway AGP1-GFP in S. cerevisiae; GFP response vs DMSO, % at 10 µM; hit rate 0.02% among 320,000; S. cerevisiae AGP1-GFP multiplex flow cytometry, 3 h; GFP as percent of DMSO wells;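 active means GFP response relative to DMSO above a set limit, near screen average plus 3 SD, cut at about 150% in these data; inconclusive means fewer than 70 cells counted for the yeast strain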;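 further: median GFP channel fluorescence of the gated AGP1 strain per well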
CIT2-GFP yeast: alters CIT2-GFP fluorescence in TOR pathway yeast screen; S. cerevisiae CIT2-GFP strain, flow cytometry, 3 h; 100 means same as DMSO wells; GFP response vs DMSO, % at 10 µM; hit rate 0.065% among 320,000;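 active means GFP response relative to DMSO above a set limit, near the screen mean plus 3 SD, cut at about 150% in these data; inconclusive means Fewer than 70 cells measured for a yeast strain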;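 further: ratio of well median GFP fluorescence to mean of DMSO wells on the plate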
MEP2 TOR yeast: modulators of TOR pathway MEP2-GFP in S. cerevisiae; S. cerevisiae MEP2-GFP strain, flow cytometry GFP, 3 h; 100% = DMSO control level; GFP response vs DMSO, % at 10 µM; hit rate 0.51% among 330,000; AID 2016;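 active means GFP response versus DMSO above a set limit, roughly screen mean plus 3 SD, cut at about 180% in these data; inconclusive means fewer than 70 cells counted for a yeast strain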;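 further: median GFP fluorescence of the barcode-gated MEP2-GFP cells per well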
* marks the source's active call; other numbers are inactive results; ? = inconclusive; / = no result given; [ ] = dose if it differs, or a comment. This is a sample that favours compounds with a hit; in the whole collection about 0.93% have one here.

SMILES	RPL19A-GFP yeast	LAP4 TOR yeast	AGP1-GFP MLPCN	CIT2-GFP yeast	MEP2 TOR yeast
Cc1ccc(N2C(=O)NC(=O)/C(=C\c3cn(CC(=O)O)c4ccccc34)C2=O)cc1	104	96	161*	107	101
O=P(C(c1ccc2c(c1)OCO2)N1CCOCC1)(N1CCOCC1)N1CCOCC1 (configuration not stated)	96	105	102	94	106
CC1=CC(=O)C2=C(C)C[C@H](O)[C@@H]3[C@H](OC(=O)[C@H]3C)[C@@H]12	43*[may fluoresce violet]	97	?	?	196*[may fluoresce violet]
COc1ccc2c3c([nH]c2c1)C(C)NCC3 (configuration not stated)	101	106	21	?	305*[may fluoresce violet]
CCCCn1c(O)c(C=NCCN2CCCCC2)c(=O)[nH]c1=O	64	72	26	?	219*[may fluoresce violet]
O=c1ccc2cc(O[C@@H]3O[C@@H](CO)[C@H](O)[C@@H](O)[C@@H]3O)c(O)cc2o1	34*[may fluoresce violet]	121	?	?	840*[may fluoresce violet]
N#CC(C#N)=Cc1ccc(N2CCCC2)cc1	47*	101	73	68	151
O=C(COC(=O)Cc1ccccc1)Nc1ncc(Cl)cc1Cl	/	92	27	?	284*[may fluoresce violet]
CC1(C)CC(=O)C2=C(C1)NC(=O)C21C(C(=O)OC(C)(C)C)=C(N)Oc2ccc(Br)cc21 (configuration not stated)	90	93	90	96	99
CCCC(=O)c1cc(CP(=O)(OCC)OCC)oc1C	42*[may fluoresce violet]	/	/	/	?
O=c1[nH]c(=O)n(CCC2=CCCCC2)c(O)c1/C=N/N1CCOCC1	51	91	?	?	642*[may fluoresce violet]
COP(=S)(OC)SCN1C(=O)c2ccccc2C1=O	31*[may fluoresce violet]	?	?	?	?
CC[C@H]1C2C[C@H]3[C@@H]4N(C)c5ccccc5C45C[C@H](C2[C@H]5O)N3[C@@H]1O (some centres not stated)	37*[may fluoresce violet]	107	?	?	389*[may fluoresce violet]
COc1ccc2[nH]cc(C(=O)CN(C)C)c2c1	13*[may fluoresce violet]	?	?	?	?
CC[C@H](OC(C)=O)C(C[C@H](C)N(C)C)(c1ccccc1)c1ccccc1	101	110	99	101	104
CNCCc1c[nH]c2ccccc12	?	460*[may fluoresce red]	80	81	95
COc1ccc2[nH]c3c(c2c1)CCNC3C (configuration not stated)	104	98	99	109	108
CC/C(=N\NC(N)=O)c1c(O)[nH]c(=O)[nH]c1=O	94	102	100	89	93
CCC1C2CC3C4N(C)c5ccccc5C45CC(C2C5O)N3[C@@H]1O (some centres not stated)	107	97	101	103	103
COc1ccc(CCNC(=O)c2c(N)n(CCN3CCOCC3)c3nc4ccccc4nc23)cc1	17*[may fluoresce violet]	107	?	?	562*[may fluoresce violet]
CCN1CCN(S(=O)(=O)c2ccc(Cl)nc2)CC1	101	104	/	105	112
O=C(COC(=O)Cc1ccccc1)Nc1ccc(Cl)cn1	101	110	111	98	111
CCc1ccc(OCCCN=C(C)c2c(O)n(C)c(=O)n(C)c2=O)cc1	105	114	107	93	100
CCOC(=O)c1c(C)n(C(C)C)c2ccc(OC)cc12	104	98	99	101	101
O=C1NC(=O)N(c2ccccc2)C(=O)/C1=C\C=C\c1ccccc1	42*[may fluoresce violet]	61	?	?	398*[may fluoresce violet]
SMILES	RPL19A-GFP yeast	LAP4 TOR yeast	AGP1-GFP MLPCN	CIT2-GFP yeast	MEP2 TOR yeast
O=C1NC(=O)C2(Cc3cc([N+](=O)[O-])ccc3N3CCN(C(=O)c4ccccc4)CC32)C(=O)N1 (configuration not stated)	103	102	111	107	105
O=C(Nc1ccc(Cl)cc1)N1CC2CC(C1)c1cccc(=O)n1C2 (configuration not stated)	100	95	104	96	96
O=C(CN1C(=O)CN=C(c2ccccc2Cl)c2cc(Cl)ccc21)NCc1ccco1	99	103	101	113	104
COc1ccc(N=Nc2c(O)[nH]c(=S)[nH]c2=O)cc1	20*[may fluoresce violet]	162*[may fluoresce violet]	?	?	90
O=C(O)Cn1cc(/C=C2\C(=O)NC(=O)N(c3ccc(Br)cc3)C2=O)c2ccccc21	102	109	94	95	105
COc1ccc2c(c1)c(C(=O)C(C)N1CCCCC1)c(C)n2C (configuration not stated)	17*[may fluoresce violet]	84	?	?	493*[may fluoresce violet]
O=C1NC(=O)N(CCC2=CCCCC2)C(=O)/C1=C/c1cccs1	92	185*	83	67	84
CCCC1C(C#N)=C(N)Oc2c1c(=O)oc1ccccc21 (configuration not stated)	?	?	?	?	415*[may fluoresce red and violet]
CC1CCC(C(C)C)C(OP(N)(=O)c2ccccc2)C1 (configuration not stated)	99	99	99	96	100
CCOC(=O)C1CCN(C=C2C(=O)N(C)C(=S)N(C)C2=O)CC1	102	96	104	105	105
O=C1NC(=O)N(CCC2=CCCCC2)C(=O)/C1=C/c1ccc(O)cc1	101	93	97	96	97
COc1ccc(NC(=O)c2cc([N+](=O)[O-])ccc2N2CCNCC2)cc1	99	94	99	98	97
O=C1NC(=O)N(c2ccccc2)C(=O)/C1=C\c1ccc([N+](=O)[O-])o1	102	153*	120	139	135
Cc1cccc(CNCCc2ccccc2)n1	98	88	97	95	98
CCN1C(=O)NC(=O)/C(=C\c2cn(CC(=O)N3CCCCC3)c3ccccc23)C1=O	105	103	100	110	106
CN(C)P(=NC(=S)c1cccn1C)(N(C)C)N(C)C	91	83	16	?	216*[may fluoresce violet]
CNCCc1c[nH]c2ccc(O)cc12	103	108	90	87	96
CCN1C(=O)NC(=O)/C(=C\c2cn(CC(=O)N3CCCC3)c3ccccc23)C1=O	132	122	101	101	181*
Cc1ccc(-c2cc(-c3ccc(C)cc3)[n+](-c3ccccc3)c(-c3ccc(C)cc3)c2)cc1	40*[may fluoresce violet]	65	?	?	255*[may fluoresce violet]
CN1C(=O)NC(=O)/C(=C/c2ccc([N+](=O)[O-])o2)C1=O	89	111	107	91	96
Nc1cc(C(=O)Nc2ccc(Cl)cc2)ccc1N1CC2CC(C1)c1cccc(=O)n1C2 (configuration not stated)	40*[may fluoresce violet]	46	?	?	251*[may fluoresce violet]
C[C@@H]1CN(C2CCC(C#N)(c3ccc(F)cc3)CC2)CC[C@]1(C(=O)O)c1ccccc1 (some centres not stated)	105	105	87	81	100
CC1=NN(c2ccccc2)C(=O)/C1=C/c1c(O)[nH]c(=S)[nH]c1=O	95	93	82	107	112

Assay outcomes as filed in PubChem.
